# Results: PubChem BioAssay (Tox21)
# Results filed as inconclusive are left out. Unmarked numbers belong to inactive results. Calls follow the shape of the full dose curve.
# Assay: qHTS assay for small molecule agonists of the p53 signaling pathway (AID 651631); also: nearly all actives have a fitted effect of over 15% in size
# Conditions: HCT-116 p53RE-bla reporter, beta-lactamase FRET ratio, 16 h; series mostly up to 73.3 µM; activation: at the top concentration
# Description: U.S. Tox21 Program National Center for Advancing Translational Sciences [NCATS] NIH Chemical Genomics Center [NCGC] U.S. Environmental Protection Agency [EPA] National Institutes of Environmental Health Sciences [NIEHS] National Toxicology Program [NTP] U.S. Food and Drug Administration [FDA] Tox21 Assay Overview: p53, a tumor suppressor protein, is activated following cellular insult, including DNA damage and other cellular stresses. The activation of p53 regulates cell fate by inducing DNA repair, cell cycle arrest, apoptosis, or cellular senescence. The activation of p53, therefore, is a good indicator of DNA damage and other cellular stresses. The CellSensor p53RE-bla HCT-116 cell line (Invitrogen) contains a stably integrated beta-lactamase reporter gene under control of the p53 response elements. The activation of the reporter gene under culture conditions can be detected by fluorescence intensity. This cell line was used to screen the Tox21 compound library in a 1536-well plate format and to identify agonists that activate the p53 signaling pathway.
# Tox21 Assay Protocol Summary: The p53RE-bla cells were dispensed at 4,000 cells/5 ul/well in 1536-well black wall/clear bottom plates using a Multidrop dispenser. After the assay plates were incubated at a 37 C/5% CO2 incubator for 5 hours, 23 nL of compounds dissolved in DMSO, positive controls or DMSO only was transferred to the assay plate by a pin tool. The plates were incubated at 37 C for 16 hours. After 1 uL of LiveBLAzerTM B/G FRET substrate was added using a Flying Reagent Dispenser, the plates were incubated at room temperature for 2 hours, and fluorescence intensity was measured by an Envision plate reader.
# % is scaled to controls: 0 for no effect and ±100 for the full control effect.
row,Structure (SMILES),activation
1,CC(C)(C)c1ccc(C=O)cc1,2.89%
2,O=C(CN1CCN(Cc2ccc3c(c2)OCO3)CC1)N1c2ccccc2Sc2ccccc21,1.92%
3,O=C(COCCOCCOCC(=O)Nc1c(I)cc(I)c(C(=O)O)c1I)Nc1c(I)cc(I)c(C(=O)O)c1I,-2.5%
4,C=CCOCC(CO)(COCC=C)COCC=C,-0.192%
5,BrC/C=C/CBr,-3.64% [at 34.7 µM]
6,C=COCCOCCOC=C,0.446%
7,CO[Si](CCCCl)(OC)OC,6.67%
8,CC(=O)Nc1ccc(C)cc1,-2.86%
9,CCCCCCCCCCCCCCCCI,-4.69% [at 34.7 µM]
10,Nc1cc(C(=O)O)ccc1Cl,-1.53%
11,OC[C@@H](O)[C@H](O)[C@@H](O)[C@@H](O)CO,0.607%
12,COc1cc2c3cc1Oc1cc(ccc1O)C[C@@H]1c4c(cc(OC)c(O)c4Oc4ccc(cc4)C[C@@H]3N(C)CC2)CC[N+]1(C)C,-0.703%
13,O=C(O)C(=O)Nc1cccc(-c2nn[nH]n2)c1,-2.68%
14,CN[C@@H]1[C@H](O)[C@H](NC)[C@H]2O[C@@]3(O)C(=O)C[C@@H](C)O[C@H]3O[C@@H]2[C@H]1O,1.9% [at 34.7 µM]
15,O=C(O)c1ccccc1C(=O)Nc1ccc(S(=O)(=O)Nc2nccs2)cc1,-3.34%
16,COCCOCCOCCOC,2.57%
17,CCCCCCCC/C=C\CCCCCCCC(=O)OC[C@@H](O)[C@H]1OC[C@H](O)[C@H]1O,1.31%
18,Nc1ccc(S(=O)(=O)Nc2ccccn2)cc1,-1.91% [at 34.7 µM]
19,CC1=NN(c2ccc(S(=O)(=O)O)cc2)C(=O)C1N=Nc1ccccc1 (stereo not given),2.24%
20,CC1(N)CCC(C(C)(C)N)CC1 (stereo not given),-1.8%

row,Structure (SMILES),activation
1,CC(=O)OC(C)(C)Cc1ccccc1,3.43%
2,CCC(C)(C)C1CCC(=O)CC1,-0.745%
3,CC(=O)/C=C/c1ccco1,-1.46% [at 95.1 µM]
4,CCOC(=O)CC#N,1.48%
5,CC(C)COC(=O)/C=C/c1ccccc1,-2.13%
6,O=C(Nc1cccc(C2=NCCN2)c1)Nc1cccc(C2=NCCN2)c1,4.88%
7,O=CN1CCOCC1,-0.224%
8,NC(=O)C1(N2CCCCC2)CCN(CCCC(=O)c2ccc(F)cc2)CC1,-3.68%
9,COc1cc([N+](=O)[O-])ccc1N,-2.52%
10,Cc1cc(O)c2c(c1)C(=O)c1cccc(O)c1C2=O,2.88%
11,CCC(=O)c1ccc(O)cc1,-2.71%
12,CC(=O)OCCCc1ccccc1,-0.383%
13,CCCCCCCCOC(C)=O,3.25%
14,CCCCCCCCCOCC1CO1 (stereo not given),-2.9% [at 95.1 µM]
15,CNCc1ccccc1,-4.15%
16,C/C=C(\C)C(=O)OCC/C=C\CC,0.866%
17,CCOC(=O)CCCCCCCCC(=O)OCC,2.22%
18,OCCCCCCCl,-4.91% [at 95.1 µM]
19,CC(Cl)COP(=O)(OCC(C)Cl)OCC(C)Cl (stereo not given),-1.97%
20,C1CCN2C[C@@H]3C[C@@H](CN4CCCC[C@@H]34)[C@H]2C1,6.12% [at 34.7 µM]
